From the supplement of paper PMC3545927
The list shows a part of the results. No count for the full screen is at hand.

Target: furin, P09958
Assay: furin cleavage Z-score vs untreated control; higher = more cleavage, active = 3.5 or more, inactive = 1 or less, 8 variable residues between constant flanks
In short: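 Read counts from sequencing released DNA gave abundance for each bead-bound 8-mer peptide–cDNA fusion cut by purified furin over 7.5, 15 or 30 min. The cleavage Z-score compares log counts with furin-free reactions after lowess adjustment and median absolute deviation scaling.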
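Further: purified furin at 1:10 enzyme:substrate in 50 mM HEPES pH 7.5.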

Sequence of furin, P09958 (P09958 whole entry): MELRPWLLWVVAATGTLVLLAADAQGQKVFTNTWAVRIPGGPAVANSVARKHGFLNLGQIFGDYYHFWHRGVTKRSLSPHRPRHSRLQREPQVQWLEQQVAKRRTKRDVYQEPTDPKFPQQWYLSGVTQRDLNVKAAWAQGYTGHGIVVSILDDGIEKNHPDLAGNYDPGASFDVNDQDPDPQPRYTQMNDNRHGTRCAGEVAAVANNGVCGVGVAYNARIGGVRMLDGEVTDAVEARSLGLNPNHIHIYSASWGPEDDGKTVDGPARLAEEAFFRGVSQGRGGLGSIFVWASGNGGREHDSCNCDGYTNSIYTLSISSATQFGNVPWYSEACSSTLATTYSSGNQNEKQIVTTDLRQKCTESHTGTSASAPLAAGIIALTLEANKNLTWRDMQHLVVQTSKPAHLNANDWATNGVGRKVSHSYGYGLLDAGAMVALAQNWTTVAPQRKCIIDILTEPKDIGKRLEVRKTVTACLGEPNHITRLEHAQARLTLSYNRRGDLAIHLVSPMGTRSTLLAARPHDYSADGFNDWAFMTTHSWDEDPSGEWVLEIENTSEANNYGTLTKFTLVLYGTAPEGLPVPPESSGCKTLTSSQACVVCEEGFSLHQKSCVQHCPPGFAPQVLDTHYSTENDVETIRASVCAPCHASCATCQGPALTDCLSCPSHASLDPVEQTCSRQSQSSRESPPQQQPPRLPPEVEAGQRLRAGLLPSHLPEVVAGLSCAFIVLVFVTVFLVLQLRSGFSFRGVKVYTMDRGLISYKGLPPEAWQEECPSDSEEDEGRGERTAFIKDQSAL

Row | Sequence | furin cleavage Z-score (7.5 min) | furin cleavage Z-score (15 min) | furin cleavage Z-score (30 min)
1 | CALLLAVFGPAGNASASA [HC606] | -1.28 (inactive) | -0.292 (inactive) | 0.343 (inactive)
2 | CAVVCCVMSYAGNASASA [HC103] | -1.06 (inactive) | -0.0414 (inactive) | -1.47 (inactive)
3 | CATFYGMWPLAGNASASA [HC555] | -1.22 (inactive) | -0.0659 (inactive) | 1.29
4 | CARLKRLCSSAGNASASA [FS-2990] | 0.399 (inactive) | -0.446 (inactive) | 0.202 (inactive)
5 | CARIKRSAPLAGNASASA [FS-2954] | 11.4 (active) | 11.4 (active) | 10.2 (active)
6 | CAPRSRARKLAGNASASA [FS-842] | 0.0836 (inactive) | 1.96 | -0.483 (inactive)
7 | CARVWRATSSAGNASASA [FS-2110] | 1.3 | 0.783 (inactive) | 0.938 (inactive)
8 | CARIKRSRKLAGNASASA [FS-3156] | 7.25 (active) | 9.58 (active) | 9.07 (active)
9 | CARIKRQHSSAGNASASA [FS-1898] | 4.55 (active) | 5.06 (active) | 4.01 (active)
10 | CARKSRWAKLAGNASASA [FS-2982] | -0.417 (inactive) | 0.0632 (inactive) | 3.23
11 | CASTPCSAPLAGNASASA [HC2559] | -0.781 (inactive) | 0.424 (inactive) | 0.232 (inactive)
12 | CAEREVPCHRAGNASASA [HC2432] | 0.541 (inactive) | 0.603 (inactive) | 1.7
13 | CAEYVVLLFLAGNASASA [HC519] | -0.402 (inactive) | 0.168 (inactive) | -0.326 (inactive)
14 | CACFAWYLKGAGNASASA [HC547] | -1.21 (inactive) | -0.696 (inactive) | 0.991 (inactive)
15 | CAAARVTAILAGNASASA [HC1131] | 0.0621 (inactive) | 1.08 | -0.5 (inactive)
16 | CARRRRTAFAAGNASASA [FS-2798] | 5.77 (active) | 8.03 (active) | 7.17 (active)
17 | CARRRRTALAAGNASASA [FS-2800] | 7.39 (active) | 9.46 (active) | 7.26 (active)
18 | CARRRRKVLAAGNASASA [FS-2181] | -0.244 (inactive) | 1.09 | 1.13
19 | CARRRRRTAIAGNASASA [FS-2080] | 4.79 (active) | 6.3 (active) | 6.06 (active)
20 | CARRRRTAILAGNASASA [FS-2799] | 5.32 (active) | 8.15 (active) | 8.93 (active)
21 | CALTHIDAHFAGNASASA [HC943] | -1.16 (inactive) | -1.18 (inactive) | -0.971 (inactive)
22 | CAGWKRARRAAGNASASA [FS-246] | 10.7 (active) | 11 (active) | 9.68 (active)
23 | CAGLPVSARRAGNASASA [HC660] | -1.44 (inactive) | -0.486 (inactive) | -0.384 (inactive)
24 | CARKTRSHTAAGNASASA [FS-3225] | 4.24 (active) | 5.12 (active) | 4.27 (active)
25 | CARATRARRAAGNASASA [FS-82] | 10.6 (active) | 10.6 (active) | 7.6 (active)
26 | CARKTRSARRAGNASASA [FS-2040] | 7.75 (active) | 10.4 (active) | 8.66 (active)
27 | CALLGCIITSAGNASASA [HC680] | -0.345 (inactive) | -1.06 (inactive) | -1.24 (inactive)
28 | CANREVPCHRAGNASASA [HC2441] | 1.82 | -0.276 (inactive) | 0.432 (inactive)
